The source of these data is PubChem BioAssay (NCI).

“And” between values parts separate entries of the source, which are not always exact repeats. Equal values may be shown once. This is part of a sample that, as a whole, favours compounds with a hit. Of some 83,000 tested, about 20% had one in any assay.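 Interpretation: 100, growth as untreated; towards 0, rising growth inhibition; 0, no net growth; 0 to -100, cell death. Compounds scoring below 10 were considered active.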 Values without a mark were called inactive. The source made the active and inactive calls.

The test system of this assay is HL-60(TB) leukemia. In words: NCI-60 one-dose screen, 48 h (100 = growth as untreated, 0 = no growth, -100 = all killed).

As to `O=C(/C=C/c1cccc(Oc2ccc(Cl)cc2)c1)c1ccccc1`, the growth was 73.9% (10 µM) and -51.8% (active) (100 µM).

As to `CC(=O)/C=C/c1ccc(N(C)Cc2ccc(C(C)(C)C)cc2)cc1`, the growth reads like this: (10 µM) 53.9%; (100 µM) -48.9% (active).

As to `Clc1cc(Cl)cc(N2N=C(c3cccc(Nc4ccncc4)c3)CC2c2ccc3c(c2)OCO3)c1` (stereo not given), for the setting “10 µM unless noted”, the growth is 8.01% (active).

As for `O=c1[nH]cc(F)c(=O)[nH]1`, the growth is, setting by setting: (10 µM) 59.7%; (25 µM) 47.9%; (50 µM) 77.6%.

Regarding `COc1ccc(C(=O)c2cc(OC)c(OC)c(OC)c2)cc1/C=C/C(=O)c1ccc(OC)c(OC)c1`, the growth (10 µM unless noted) is 19.1%.

Take `COc1cc(NS(C)(=O)=O)ccc1Nc1c2ccccc2nc2ccccc12`: the growth (2.5 µM) was -0.933% (active); the growth (10 µM) was -43.9% (active) and -9.61% (active) and -4.58% (active).

In the case of `CCc1ccccc1-n1c(N)c(C#N)c(-c2ccc(OC)c(OC)c2)c(C#N)c1=O`, the growth is, setting by setting: (10 µM) 113%; (100 µM) 122%.

As for `CC(=O)/C=C/c1ccc(N(CCO)Cc2ccc(C(C)(C)C)cc2)cc1`, the growth (10 µM) is 69.6% and the growth (100 µM) was -55.3% (active).

Regarding `COc1ccccc1S(=O)(=O)Nc1ccc2c(c1)CN(C)C(=O)N2`, the growth (10 µM unless noted) is 21.9%.

With `COc1cccc2c1C(=O)c1c(O)c3c(c(O)c1C2=O)C[C@@](O)(C(=O)CO)C[C@@H]3OC1CC(N)C(O)C(C)O1` (stereo not given in full), the growth (0.0025 µM) was 100%, the growth (2.5 µM) is 81.9% and the growth (10 µM) is -21.8% (active).

Take `CN(Cc1cnc2nc(N)nc(N)c2n1)c1ccc(C(=O)N[C@@H](CCC(=O)O)C(=O)O)cc1`: the growth was 27% (2.5 µM) and 24.1% (10 µM).

With `COc1ccc(C2C3=C(COC3=O)N(CCO)c3cc(OC)c(OC)cc32)cc1` (stereo not given), the growth (10 µM unless noted) is 89%.

Turning to `O=S(=O)(c1ccccc1)n1cc2c(c1)-c1nc(Nc3ncccn3)sc1CC2`, the growth (10 µM unless noted) is 66.2%.

Regarding `CC1(C)OB(c2ccc(Cn3cc(F)c(=O)[nH]c3=O)cc2)OC1(C)C`, the growth was 97.7% (10 µM) and 32.5% (50 µM).

As to `CC(=O)O[C@H]1C(=O)[C@@]2(C)[C@H]([C@H](OC(=O)c3ccccc3)[C@]3(O)C[C@H](OC(=O)[C@H](O)[C@@H](NC(=O)c4ccccc4)c4ccccc4)C(C)=C1C3(C)C)[C@]1(OC(C)=O)CO[C@@H]1C[C@@H]2O`, the growth is, setting by setting: (0.01 µM) -8.36% (active); (2.5 µM) -43.6% (active); (5 µM) -42.4% (active); (10 µM) -12.3% (active) and -35.8% (active).

For `S=P(N1CC1)(N1CC1)N1CC1`, the growth is 99.5% and 32.7% (10 µM); 9.95% (active) (100 µM).

`O=C(O)c1ccccc1Cc1ccc(F)c2ccccc12`: the growth (10 µM unless noted) is 98.1% and 91.1%.

As to `COc1ccc(Cl)cc1C(=O)NCCc1ccc(S(=O)(=O)NC(=O)NC2CCCCC2)cc1`, the growth by setting is: (10 µM) 121% and 103%; (100 µM) 94.2%.

Turning to `Nc1c(C(=O)Nc2cccc(Cl)c2)sc2nc3c(cc12)C(=O)CCC3`, the growth (10 µM unless noted) is 33.1%.

Consider `CC(=O)/C=C/c1ccc(OCc2ccc(Cl)cc2)cc1`, for which the growth reads like this: (10 µM) 83.9%; (100 µM) 14%.

In the case of `CN1CCN(CCC=C2c3ccccc3Sc3ccc(S(=O)(=O)N(C)C)cc32)CC1`, the growth (10 µM unless noted) was 91.3% and 80.6%.

As for `CC/C(=C(\c1ccccc1)c1ccc(OCCN(C)C)cc1)c1ccccc1`, the growth (10 µM) was 39.6% and the growth (12.5 µM) is -57.1% (active).

In the case of `Fc1ccc(Nc2nc(NCCNc3ccnc4cc(Cl)ccc34)nc(N3CCOCC3)n2)cc1`, for the setting “10 µM unless noted”, the growth is -6.82% (active).

Take `O=C1c2cccc3cccc(c23)C(=O)N1CC#Cc1ccc2c3c(cccc13)C(=O)N(CCO)C2=O`: the growth (10 µM unless noted) was 112%.

Take `S=c1nc[nH]c2nc[nH]c12`: the growth runs as follows: (10 µM) 13.8%; (50 µM) 12.6%.

As to `CNC(=O)c1cc(Oc2ccc(CC(=O)Nc3cc(C(C)(C)C)nn3C)cc2)ccn1`, the growth was 85.3% (1 µM), 77% (10 µM) and 68.2% (30 µM).

As to `CN1CCN(Cc2ccc3c(NNC(=O)c4ccccc4)nc4cc(F)ccc4n23)CC1`, for the setting “10 µM unless noted”, the growth was 7.8% (active).

For the compound `CN(C)CCNc1ncc(F)c(-c2cnc3cc(-c4cnn(C)c4)ccn23)n1`, the growth (0.005 µM) was 101% and the growth (30 µM) is 4.9% (active).
